Screening results: PubChem, several laboratories
A selection: hits, their analogues and other compounds. The true share with any hit is near 32%.
PostGolgi yeast – phenotypic screen on post-Golgi transport, primary screen; post-Golgi transport phenotypic cell assay; inhibition, % at 10 µM; hit rate 0.9% among 98,000;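 note: yeast cells grown in 1536-well plates; yeast grown about 18 h at 30C before absorbance read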
CYP2C9 inh – blockers of cytochrome P450 2C9 activity – biochemical, luminescence, ADME assay, primary screen; P11712; CYP2C9 Supersomes, luciferin-H conversion; inhibition, % at 5 µM; hit rate 20% among 96,000; AID 777, 2007;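 active = blocking of liver enzyme CYP2C9 beyond about 50% at 5 µM, limit read from the data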
Target sequence (P11712 whole entry, looked up): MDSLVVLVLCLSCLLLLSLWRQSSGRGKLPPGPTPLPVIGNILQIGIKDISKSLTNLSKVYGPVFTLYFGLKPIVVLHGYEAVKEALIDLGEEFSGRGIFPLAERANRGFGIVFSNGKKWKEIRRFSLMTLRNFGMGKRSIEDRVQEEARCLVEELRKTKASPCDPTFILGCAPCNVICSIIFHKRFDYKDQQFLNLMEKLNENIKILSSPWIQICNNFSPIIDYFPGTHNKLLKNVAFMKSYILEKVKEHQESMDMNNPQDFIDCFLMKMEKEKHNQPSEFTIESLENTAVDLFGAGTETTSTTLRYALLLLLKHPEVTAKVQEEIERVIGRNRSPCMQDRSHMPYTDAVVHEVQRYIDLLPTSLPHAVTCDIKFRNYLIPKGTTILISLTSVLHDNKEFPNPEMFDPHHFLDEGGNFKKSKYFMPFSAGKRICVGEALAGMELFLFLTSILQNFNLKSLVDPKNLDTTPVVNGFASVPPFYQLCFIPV
CYP2C19 inhib – blockers of cytochrome P450 2C19 activity – biochemical, luminescence, ADME assay, primary screen | P33261 | CYP2C19 Supersomes, luciferin-H EGE luminescence, 30 min | inhibition, % at 5 µM | hit rate 21% among 96,000 | AID 778, 2007;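 active = CYP2C19 inhibition above a set limit at 5 µM in the primary screen, cut at about 50% in these data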;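 note: plate controls were negative control wells for no effect and 2.5 mM tranylcypromine positive control for full effect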
CYP2C19 act – human CYP2C19 activators, primary screen, biochemical, luminescence | AID 1025, 2008 | 96,000 tested, under 10 active | activation factor at 5 µM | recombinant CYP2C19, luciferin-H EGE luminescence; hits give high values; 0 = fully inhibited enzyme, 1 = untreated enzyme;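 active = activation factor of at least 2 at 5 µM in the primary screen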;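 note: 0 = wells with 2.5 mM tranylcypromine and 1 = vehicle-only wells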
PostGolgi ctrl – growth inhibition of yeast control strain, primary screen, counter-screen for post-Golgi transport modulator project; efflux-deficient yeast background strain, growth absorbance A615, 16 h; inhibition, % at 10 µM; hit rate 5% among 98,000
CYP2C9 activ – human CYP2C9 activators, primary screen, biochemical, luminescence; Cytochrome P450 2C9 (Homo sapiens), P11712; recombinant CYP2C9, luciferin-H conversion; hits give high values; factor 1 = untreated enzyme, 0 = blocked; activation factor at 5 µM; hit rate 1.4% among 96,000;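 active = activation factor of 2 or more for CYP2C9 at a 5 µM dose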;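 note: 0 = sulfaphenazole-blocked wells and 1 = vehicle-only wells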
* = called active by the depositor; x = no result given. Cut-off read from the data, not from the text of the source, unless noted: active = inhibition above about 30%; inactive = the rest.

SMILES	PostGolgi yeast	CYP2C9 inh	CYP2C19 inhib	CYP2C19 act	PostGolgi ctrl	CYP2C9 activ
Cc1c(NS(=O)(=O)c2ccc3c(c2)n(C)c(=O)n3C)c(=O)n(-c2ccccc2)n1C	9.0	2.3	-18.6	1.2	-1.0	1
COc1cc(C2c3c(n[nH]c3C)C(=O)N2c2ccc(Br)cc2)ccc1O (configuration not stated)	0.5	30.9	52.5*	0.5	9.7	0.7
CCn1cc(S(=O)(=O)CC(=O)Nc2cc(C)ccc2C)c2ccccc21	-3.5	-79.8	95.5*	0	4.3	1.8
O=C(NCCc1ccccc1)C1CCCN(S(=O)(=O)c2cnc[nH]2)C1 (configuration not stated)	-14.5	59.2*	84.8*	0.2	0.6	0.4
Cc1nn(C)cc1CN(C)C(=O)c1sc2cccc(Cl)c2c1Cl	1.4	-98.2	96.6*	0	16.0	2*
COc1ccc(-c2nnc(SCC(=O)Nc3ncc(C)s3)n2-c2ccccc2)cc1OC	-7.9	51.3*	61.7*	0.4	-0.6	0.5
COc1ccc(/C=N/NC(=O)c2ccccc2O)cc1Cn1cc(Cl)cn1	-8.4	50.8*	10.6	0.9	2.6	0.5
CC(=O)OCc1c(C(F)(F)F)nn(C)c1SCc1ccc(Cl)cc1	11.1	62.4*	99.0*	0	29.2	0.4
O=C(O)Cn1cccc1C(=O)c1ccccc1	0.0	x	x	x	11.9	x
COc1ccc(NC(=S)NCCC(c2ccccc2)c2ccccc2)c(OC)c1	5.3	86.1*	99.1*	0	9.1	0.1
CC12CCC(C(=O)N(NC(=O)c3cc(Cl)ccc3O)C1=O)C2(C)C (configuration not stated)	26.3	-9.9	-28.2	1.3	4.8	1.1
COc1ccc(N=C2SC(C(=O)Nc3ccc4c(c3)OCO4)CC(=O)N2C)cc1 (configuration not stated)	1.5	72.8*	49.3	0.5	18.8	0.3
Cc1ccc2nsnc2c1S(=O)(=O)N(Cc1cc2cccc(C)c2[nH]c1=O)CC1CCCO1 (configuration not stated)	1.1	78.0*	6.9	0.9	13.9	0.2
Cc1ccc(C(C)n2cc(C(=O)NCc3ccncc3)nn2)cc1 (configuration not stated)	-2.6	88.7*	43.1	0.6	-0.6	0.1
CC(=O)CCc1ccc2oc(C(=O)O)c(C)c2c1	-1.6	3.5	1.1	1	29.6	1
COc1cc(/C=N/NC(=O)CCn2c3ccccc3c3ccccc32)ccc1O	3.0	65.2*	60.4*	0.4	20.4	0.3
O=C(Cn1c(=O)n(Cc2ccccc2)c(=O)c2ccccc21)NCc1ccco1	-0.3	24.6	51.9*	0.5	0.6	0.8
CCOC(=O)c1c(NC(=O)CSc2nc(C)cc(C)c2C#N)sc(C(C)=O)c1C	-1.1	18.1	23.6	0.8	3.8	0.8
Cc1ccc(SCc2nc3ccccc3n2CC(=O)Nc2c(C)cccc2C)cc1	-3.8	36.5	8.6	0.9	3.0	0.6
Cc1cc(N)n2ncc(-c3ccccc3)c2n1	-15.7	35.0	38.4	0.6	27.4	0.7
CCOC(=O)c1c(C)nc2sc(C(N)=O)c(N)c2c1-c1ccc(OC)cc1	-2.2	36.2	1.7	1	26.8	0.6
COc1ccc(CC(=O)OCC(=O)Nc2c(C)n(C)n(-c3ccccc3)c2=O)cc1	-3.8	-18.5	-23.0	1.2	9.6	1.2
Cc1ccccc1C(=O)NC(=S)NCC1CCCO1 (configuration not stated)	-13.5	20.0	31.7	0.7	29.1	0.8
Cc1cccc(N2C(=O)C3C4CC(C(Br)C4Br)C3C2=O)n1 (configuration not stated)	-3.0	12.1	11.2	0.9	2.3	0.9
CCOC(=O)CCCNC(=O)CCCNC(=O)C(c1ccccc1)c1ccccc1	2.4	x	x	x	-3.9	x
SMILES	PostGolgi yeast	CYP2C9 inh	CYP2C19 inhib	CYP2C19 act	PostGolgi ctrl	CYP2C9 activ
C[C@@]12CC(=O)NC1N(C(=O)c1ccccc1)C(c1ccccc1OC(=O)c1ccccc1)C2 (some centres not stated)	5.7	32.2	40.2	0.6	-6.0	0.7
Cc1[nH]c(=O)[nH]c(=O)c1S(=O)(=O)N1CCCC(C(=O)N2CCN(c3ccccc3Cl)CC2)C1 (configuration not stated)	-1.7	9.5	8.6	0.9	-1.1	0.9
CC(=O)c1cc(C)ccc1OC(=O)c1cccc2nc(C)oc12	0.2	61.1*	57.3*	0.4	9.1	0.4
Cc1oc(-c2ccccc2Cl)cc1-c1nn2c(-c3ccco3)nnc2s1	x	1.2	4.1	1	x	1
O=C(NC(CO)c1ccccc1)c1ccco1 (configuration not stated)	-4.9	17.5	3.1	1	-11.9	0.8
COCCN1C=C(C(=O)OC)C(c2ccc3c(c2)OCO3)C(C(=O)OC)=C1	-1.2	70.1*	74.4*	0.3	14.3	0.3
COc1cc(/C=N/NC(N)=O)cc(Br)c1OCc1ccc(C)cc1	15.8	21.7	4.0	1	20.0	0.8
Cc1ccc(-n2c(=O)[nH]cc(C(=O)Nc3ccc4c(c3)OCO4)c2=O)cc1C	x	-37.7	-16.1	1.2	x	1.4
CN(c1cccc(NC(=O)CCSc2ccccc2)c1)S(C)(=O)=O	3.5	68.1*	78.2*	0.2	3.0	0.3
CC1CCC(NC(=O)CC2Oc3ccccc3NC2=O)CC1 (configuration not stated)	9.4	-129.2	12.3	0.9	1.0	2.3*
CCn1c(O)c(C=Nc2ccccc2)n(-c2ccccc2)c1=S	-10.5	1.5	13.0	0.9	16.6	1
Cc1nn(Cc2ccc(Cl)cc2)c(=O)n1N(C)c1ncc(C(F)(F)F)cc1Cl	-3.9	49.5	73.2*	0.3	27.8	0.5
NC(=O)CCn1nc(-c2ccc(Cl)cc2)c2ccccc2c1=O	2.0	32.0	57.3*	0.4	11.8	0.7
COc1cc(/C=N/NC(=O)c2nc(C)cc(C)n2)ccc1O	-6.3	7.7	5.2	0.9	23.9	0.9
CCN(Cc1ccccc1)S(=O)(=O)c1ccc(S(=O)(=O)N(Cc2cccc(OC)c2)CC2CCCO2)cc1 (configuration not stated)	0.5	54.7*	15.1	0.8	-1.5	0.5
COc1ccc(S(=O)(=O)N2CCN(Cc3ccccc3)CC2)cc1	2.0	-11.4	89.0*	0.1	3.1	1.1
CN1CCC(=NNC(=O)C(=O)NC(C)(C)C)CC1	4.5	55.4*	31.3	0.7	4.5	0.4
CCCCS(=O)CC(O)COCC (configuration not stated)	-0.8	-5.9	-13.9	1.1	-6.8	1.1
O=C(Nc1cccc(Cl)c1Cl)c1ccc(-c2ccccc2)cc1	-5.8	-35.9	6.1	0.9	10.3	1.4
CCOc1ccccc1-n1c(CN2CCN(C(=O)c3ccco3)CC2)nc2ccccc2c1=O	-6.4	65.3*	56.6*	0.4	0.6	0.3
O=C(CSc1nnc(-c2cccs2)n1-c1ccccc1)N1CCCc2ccccc21	2.8	85.3*	48.7	0.5	-4.9	0.1
